Read-out in experiment [1]: Interleukin-8 (IL8), CXCL8 (gene 3576)
In words: BSK_CASM3C_IL8: BioMAP Diversity Plus: CASM3C Assay for Interleukin-8 (IL8) Biomarker Activity (AID 2283042).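 Note: IL-8 protein level quantified by ELISA.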 Conditions: primary human coronary artery smooth muscle cells; actives raise or lower the signal.

Read-out in experiment [2]: Human Leukocyte Antigen - DR isotype (HLADR), HLA-DRA (gene 3122)
As to the kind of experiment: BSK_CASM3C_HLADR: BioMAP Diversity Plus: CASM3C Assay for Human Leukocyte Antigen - DR isotype (HLADR) Biomarker Activity (AID 2283043).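 Note: cell-surface HLA-DR protein level quantified by ELISA.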 Conditions: primary human coronary artery smooth muscle cells; actives raise or lower the signal.

Read-out in experiment [3]: Macrophage colony-stimulating factor (MCSF), CSF1 (gene 1435)
As to the kind of experiment: BSK_CASM3C_MCSF: BioMAP Diversity Plus: CASM3C Assay for Macrophage colony-stimulating factor (MCSF) Biomarker Activity (AID 2283044).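 Note: M-CSF protein amount quantified by ELISA after 24 h exposure.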 To be noted: primary human coronary artery smooth muscle cells; actives raise or lower the signal.

Read-out in experiment [4]: Low-density lipoprotein receptor (LDLR), LDLR (gene 3949)
As to the kind of experiment: BSK_CASM3C_LDLR: BioMAP Diversity Plus: CASM3C Assay for Low-density lipoprotein receptor (LDLR) Biomarker Activity (AID 2283045).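 Note: LDLR protein level on the cell surface quantified by ELISA.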 To be noted: primary human coronary artery smooth muscle cells; actives raise or lower the signal.

Read-out in experiment [5]: Monocyte Chemoattractant Protein-1 (MCP1), CCL2 (gene 6347)
As to the kind of experiment: BSK_CASM3C_MCP1: BioMAP Diversity Plus: CASM3C Assay for Monocyte Chemoattractant Protein-1 (MCP1) Biomarker Activity (AID 2283046).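 Note: MCP-1 level quantified by ELISA 24 h after dosing.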 Conditions: primary human coronary artery smooth muscle cells; actives raise or lower the signal.

Experiment [6] can be described thus: BSK_CASM3C_Proliferation: Cell Proliferation Assessment in the BioMAP Diversity Plus: CASM3C Assay (AID 2283047).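 Note: sulforhodamine B total protein stain as relative cell number at 560 nm; sub-confluent cells exposed 48 h before staining; fitted both ways against DMSO so gain or loss of cell number.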 To be noted: primary human coronary artery smooth muscle cells.
Read-out in experiment [7]: Monokine induced gamma interferon (MIG), CXCL9 (gene 4283)
As to the kind of experiment: BSK_CASM3C_MIG: BioMAP Diversity Plus: CASM3C Assay for Monokine induced gamma interferon (MIG) Biomarker Activity (AID 2283048).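 Note: MIG protein level measured by ELISA.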 Conditions: primary human coronary artery smooth muscle cells; actives raise or lower the signal.

Read-out in experiment [8]: serum amyloid A (SAA), SAA1 (gene 6288)
In words: BSK_CASM3C_SAA: BioMAP Diversity Plus: CASM3C Assay for serum amyloid A (SAA) Biomarker Activity (AID 2283049).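 Note: SAA protein level quantified by ELISA.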 To be noted: primary human coronary artery smooth muscle cells; actives raise or lower the signal.

The nature of experiment [9]: BSK_CASM3C_SRB: Viability Assessment in the BioMAP Diversity Plus: CASM3C Assay (AID 2283050).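 Note: cells exposed to compound for 24 h.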 To be noted: primary human coronary artery smooth muscle cells.
Read-out in experiment [10]: Thrombomodulin, THBD (gene 7056)
In words: BSK_CASM3C_Thrombomodulin: BioMAP Diversity Plus: CASM3C Assay for Thrombomodulin Biomarker Activity (AID 2283051).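 Note: thrombomodulin protein level measured by ELISA 24 h after dosing.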 Conditions: primary human coronary artery smooth muscle cells; actives raise or lower the signal.

Read-out in experiment [11]: Tissue Factor, F3 (gene 2152)
In words: BSK_CASM3C_TissueFactor: BioMAP Diversity Plus: CASM3C Assay for Tissue Factor Biomarker Activity (AID 2283052).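 Note: cell surface tissue factor protein level read by ELISA.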 Conditions: primary human coronary artery smooth muscle cells; actives raise or lower the signal.

Read-out in experiment [12]: Interferon-gamma inducible Protein 10 (IP10), CXCL10 (gene 3627)
In words: BSK_hDFCGF_IP10: BioMAP Diversity Plus: hDFCGF Assay for Interferon-gamma inducible Protein 10 (IP10) Biomarker Activity (AID 2283053). To be noted: primary human foreskin fibroblasts; actives raise or lower the signal. The essentials:
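IP-10 levels, quantified by ELISA, are taken from human foreskin fibroblast cultures 24 h after chemical treatment, with DMSO serving as negative control and baseline for bidirectional analysis.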

Read-out in experiment [13]: Urokinase-type plasminogen activator receptor (uPAR), PLAUR (gene 5329)
As to the kind of experiment: BSK_CASM3C_uPAR: BioMAP Diversity Plus: CASM3C Assay for Urokinase-type plasminogen activator receptor (uPAR) Biomarker Activity (AID 2283054).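 Note: cell-surface uPAR protein level quantified by ELISA.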 To be noted: primary human coronary artery smooth muscle cells; actives raise or lower the signal.

Read-out in experiment [14]: Vascular cell adhesion molecule 1 (VCAM1), VCAM1 (gene 7412)
As to the kind of experiment: BSK_CASM3C_VCAM1: BioMAP Diversity Plus: CASM3C Assay for Vascular cell adhesion molecule 1 (VCAM1) Biomarker Activity (AID 2283055).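 Note: VCAM-1 protein level quantified by ELISA on the cells.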 Conditions: primary human coronary artery smooth muscle cells; actives raise or lower the signal.

Read-out in experiment [15]: Collagen III, COL3A1 (gene 1281)
As to the kind of experiment: BSK_hDFCGF_CollagenIII: BioMAP Diversity Plus: hDFCGF Assay for Collagen III Biomarker Activity (AID 2283056). To be noted: primary human foreskin fibroblasts; actives raise or lower the signal. In a few lines:
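Human foreskin fibroblast primary cultures sampled 24 h after dosing; Collagen III quantified by ELISA. Signal fitted bidirectionally against DMSO baseline.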

Read-out in experiment [16]: Epidermal growth factor receptor (EGFR), EGFR (gene 1956)
In words: BSK_hDFCGF_EGFR: BioMAP Diversity Plus: hDFCGF Assay for Epidermal growth factor receptor (EGFR) Biomarker Activity (AID 2283057). Conditions: primary human foreskin fibroblasts; actives raise or lower the signal. In a few lines:
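Measured by ELISA: EGFR levels on primary human foreskin fibroblasts 24 h after chemical treatment, analysed relative to DMSO with bidirectional fitting.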

Read-out in experiment [17]: Interleukin-8 (IL8), CXCL8 (gene 3576)
In words: BSK_hDFCGF_IL8: BioMAP Diversity Plus: hDFCGF Assay for Interleukin-8 (IL8) Biomarker Activity (AID 2283058). Conditions: primary human foreskin fibroblasts; actives raise or lower the signal. In a few lines:
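Primary human foreskin fibroblasts (hDFCGF system) dosed with chemical; IL-8 measured by ELISA 24 hours later. Bidirectional curve fitting relative to DMSO baseline; cytotoxicity tracked in parallel cultures by SRB total protein staining.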

The nature of experiment [18]: BSK_hDFCGF_Proliferation: Cell Proliferation Assessment in the BioMAP Diversity Plus: hDFCGF Assay (AID 2283059).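 Note: curves fitted for both rise and fall of signal versus DMSO baseline.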 To be noted: primary human foreskin fibroblasts. In a few lines:
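Steps: dose primary human dermal fibroblasts (foreskin); […] fix in 10% TCA; stain with 0.1% SRB; read 560 nm; fit gain or loss of signal against DMSO.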

Experiment [19] can be described thus: BSK_hDFCGF_SRB: Viability Assessment in the BioMAP Diversity Plus: hDFCGF Assay (AID 2283061).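 Note: cells exposed to compound for 24 h before the read.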 Conditions: primary human foreskin fibroblasts. In a few lines: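 Human foreskin fibroblasts in 96-well plates were treated 24 h. Total protein was measured by 0.1% SRB staining after 10% TCA fixation, read at 560 nm. Data were fitted bidirectionally against DMSO.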

Nine compounds from PubChem BioAssay (EPA / NIEHS) can be followed below.

One may read the AC50 as the concentration giving half of the maximal activity seen.

Calls of active or inactive are those of the source. Rule for the calls: active = hit-call score of the fitted dose curve at least 0.9, where 1 is the maximum; inactive = score below 0.9.

`CCOC(=O)C(O)(c1ccc(Cl)cc1)c1ccc(Cl)cc1`: the outcome in [1], in experiment [2], in experiment [3], in [4], in [5] and in experiment [7] was inactive. For the same compound, the result in [8], in [11], in experiment [13], in experiment [16], in experiment [17] and in [19] was inactive. The AC50 in experiment [6] was 30 µM (active); in [9], 29.5 µM (active); in [10], 15 µM (active); in [12] it was 28.5 µM (active); in experiment [14], 20 µM (active); in [15] it was 30.2 µM (active). Further, in [18], the AC50 was 30.9 µM (active).

Take `Oc1ccc(Cl)cc1Cl`: the result in [1], in experiment [2], in [3], in experiment [4], in experiment [5] and in experiment [6] was inactive. The outcome in [7], in experiment [8], in experiment [9], in experiment [10], in [11] and in [12] was inactive. Also, the result in experiment [13], in experiment [14], in experiment [15], in experiment [16], in experiment [17] and in experiment [18] was inactive. Further, the outcome in experiment [19] was inactive.

For `CN(C)c1nc(=O)n(C2CCCCC2)c(=O)n1C`, the outcome in experiment [1], in experiment [2], in experiment [3], in [4], in [5] and in [6] was inactive. Also, the outcome in experiment [7], in experiment [8], in experiment [9], in experiment [10], in experiment [11] and in experiment [12] was inactive. Besides, the outcome in experiment [13], in experiment [14], in [15], in [16], in experiment [17] and in experiment [18] was inactive. Further, in experiment [19], the outcome was inactive.

On to `Cc1cc(O)ccc1Cl`, for which the outcome in [1], in experiment [2], in [3], in experiment [4], in [5] and in experiment [6] was inactive. Moreover, the result in experiment [7], in [8], in experiment [9], in experiment [10], in experiment [11] and in experiment [12] was inactive. Also, the result in experiment [13], in experiment [14], in experiment [15], in experiment [16], in experiment [17] and in experiment [18] was inactive. Besides, the result in experiment [19] was inactive.

With `C1CC2OC2CC1C1CO1` (stereo unspecified), the result in experiment [1], in experiment [2], in experiment [3], in [4], in experiment [5] and in experiment [6] was inactive. The outcome in experiment [7], in experiment [8], in experiment [9], in [10], in [11] and in experiment [12] was inactive. Moreover, the result in [13], in [14], in experiment [15], in experiment [16], in [17] and in experiment [18] was inactive. In addition, the result in experiment [19] was inactive.

In the case of `CCC(C)(CC)c1cc(NC(=O)c2c(OC)cccc2OC)on1`, the result in [1], in [2], in experiment [3], in experiment [4], in [5] and in experiment [6] was inactive. Further, the result in experiment [7], in experiment [8], in experiment [9], in experiment [10], in experiment [11] and in experiment [12] was inactive. Further, the outcome in experiment [13], in experiment [14], in experiment [15], in experiment [16], in experiment [17] and in experiment [18] was inactive. Moreover, the outcome in experiment [19] was inactive.

For the compound `Cc1ccccc1[N+](=O)[O-]`, the outcome in [1], in [2], in experiment [3], in [4], in [5] and in experiment [6] was inactive. In addition, the outcome in experiment [7], in experiment [8], in [9], in experiment [10], in experiment [11] and in [12] was inactive. Moreover, the result in experiment [13], in [14], in experiment [15], in [16], in [17] and in experiment [18] was inactive. In addition, in [19], the outcome was inactive.

For `C=CC(N)=O`, the outcome in experiment [1], in [2], in [3], in experiment [4], in experiment [6] and in experiment [7] was inactive. Moreover, the outcome in [8], in experiment [9], in [10], in [11], in [12] and in experiment [13] was inactive. For the same compound, the result in [14], in experiment [15], in experiment [16], in experiment [17], in [18] and in experiment [19] was inactive. Moreover, in [5], the AC50 is 0.887 µM (active).

As for `ClC1=C(Cl)[C@]2(Cl)[C@@H]3[C@H]4C[C@H]([C@@H]5O[C@H]45)[C@@H]3[C@@]1(Cl)C2(Cl)Cl`, the outcome in [1], in [2], in experiment [3], in experiment [4], in experiment [5] and in experiment [6] was inactive. The result in experiment [7], in experiment [8], in [9], in [10], in [12] and in [13] was inactive. For the same compound, the result in [14], in [15], in experiment [16], in experiment [17] and in experiment [19] was inactive. In addition, the AC50 in [11] is 7.07 µM (active); in experiment [18] it was 6.6 µM (active).
